Records with an inconclusive call do not appear. Unmarked numbers belong to inactive results. The source made the active and inactive calls. Calls come from the whole dose curve; as a rule, active = well fitted inhibition curve with a large enough effect; inconclusive = small, poorly fitted or top-dose-only effect; inactive = flat fitted curve, though single readings scatter.
Columns and labels:
W2 = experiment: qHTS profiling for inhibitors of Plasmodium falciparum proliferation (AID 504749); note: potency is the fitted concentration of half-maximal effect; conditions: P. falciparum in erythrocytes, SYBR Green DNA, 72 h; series mostly up to 28.7 µM
How it was run: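 Each compound contacts P. falciparum-infected red blood cells for 72 h at 37 C; lysis buffer (Tris, EDTA, saponin, Triton X, SYBR Green I) is added and fluorescence measured next morning; values normalized to controls.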

CRL-7250 = normal cell line; experiment: Cytotoxic Profiling of Annotated Libraries Using Quantitative High-Throughput Screening (AID 1296008); conditions: Five cell lines viability, CellTiter-Glo ATP luminescence, 48-72 h; max response: active compounds read low; for max response: % is set by controls: 0 for no effect and ±100 for the full control effect
How it was run: (§1)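 Cells exposed to compounds for 48 or 72 hr at 37 degrees Celsius. Viability read as ATP-coupled luminescence with CellTiter-Glo after 10 min at room temperature.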

HEK293 = experiment: as above; conditions: Five cell lines viability, CellTiter-Glo ATP luminescence, 48-72 h; max response: active compounds read low
How it was run: as §1

HaCat = experiment: as above; conditions: Five cell lines viability, CellTiter-Glo ATP luminescence, 48-72 h; max response: active compounds read low
How it was run: as §1

KB-3-1 = experiment: as above; conditions: Five cell lines viability, CellTiter-Glo ATP luminescence, 48-72 h; max response: active compounds read low
How it was run: as §1

NIH3T3 = experiment: as above; conditions: Five cell lines viability, CellTiter-Glo ATP luminescence, 48-72 h; max response: active compounds read low
How it was run: as §1

MCC-13 = experiment: qHTS assay to identify novel small-molecules to repurpose for Merkel cell carcinoma treatment (AID 1296009); conditions: MCC and control cell lines, CellTiter-Glo viability, 72 h; series mostly up to 46 µM; note: % is set by controls: 0 for no effect and ±100 for the full control effect
How it was run: (§2)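 Dose-response viability screen; 72 hr exposure at 37 degree celsius; CellTiter-Glo added, 10 min room temperature, luminescence read; RLUs scaled between no-cell and DMSO wells.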

MCC-26 = experiment: as above; conditions: MCC and control cell lines, CellTiter-Glo viability, 72 h; series mostly up to 46 µM
How it was run: as §2
Note: nearly all actives have a fitted effect of over 60% in size.

Row | SMILES | Potency (W2) | max response (CRL-7250) [%] | max response (HEK293) [%] | max response (HaCat) [%] | max response (KB-3-1) [%] | max response (NIH3T3) [%] | Potency (MCC-13) | Potency (MCC-26) | outcome (CRL-7250)
1 | CCOCCn1c(N2CCCN(C)CC2)nc2ccccc21 | 4.78 µM (active) | -16.3 | -5.73 | 1.76 | -16.6 | -0.586 | inactive | inactive | –
2 | O=C(NCCc1c[nH]c2ccccc12)c1cccnc1 | inactive | 2.2 | -10.1 | -2.67 | -10.3 | 0.897 | inactive | inactive | –
3 | CCOc1ccc(NC(C)=O)cc1 | inactive | -21.4 | -5.15 | -1.35 | 8.88 | -7.54 | inactive | inactive | –
4 | CC(=O)NCCCCCC(=O)O | inactive | -1.79 | 1.53 | -2.92 | 0.772 | -7.1 | inactive | inactive | –
5 | COc1cc(C(=S)N2CCOCC2)ccc1O | inactive | -4.16 | -23.8 | -11.5 | 12.3 | -6.82 | inactive | inactive | –
6 | O=C(O)CCc1nc2ccccc2[nH]1 | – | -5.04 | -3.96 | -3 | -8.67 | -8.19 | inactive | inactive | –
7 | Cc1ccccc1OCC(O)CO (stereo not given) | inactive | – | -6.66 | 0.0907 | 1.58 | -27.4 | inactive | inactive | inactive
8 | CC1=C(C(=O)O)N2C(=O)[C@@H](NC(=O)[C@H](N)c3ccccc3)[C@H]2SC1 | inactive | -2.3 | -2.48 | 2.08 | 11.5 | 1.34 | inactive | inactive | –
9 | CCNC(=O)NCc1cccc(Cl)c1 | inactive | – | 4.87 | -5.45 | 2.4 | 0.416 | inactive | inactive | inactive
10 | C=CCN1CCc2nc(N)sc2CC1 | inactive | -5.69 | 0.777 | -12.6 | 3.04 | 2.55 | inactive | inactive | –
11 | CC(C)Cn1cnc2c1c(=O)n(C)c(=O)n2C | inactive | – | -0.637 | -0.147 | -13.7 | 1.58 | inactive | inactive | inactive
12 | C#C[C@]1(O)CC[C@H]2[C@@H]3CCc4cc(OC)ccc4[C@H]3CC[C@@]21C | inactive | -13.3 | -6.93 | -21.7 | 0.369 | -5.18 | inactive | inactive | –
13 | N[C@H](C(=O)O)[C@@H](O)c1ccc(O)c(O)c1 | – | – | -0.734 | 1.85 | -1.88 | 0.856 | inactive | inactive | inactive
14 | Cc1c(-c2ccccc2)oc2c(C(=O)OCCN3CCCCC3)cccc2c1=O | inactive | -1.78 | -20.2 | 3.56 | -3.83 | 3.38 | inactive | inactive | –
15 | CC(C)Cc1ccc(CC(=O)O)cc1 | inactive | 2.76 | -6.81 | -0.56 | -9.62 | 2.82 | inactive | inactive | –
16 | CNCCc1ccccn1 | inactive | – | -1.02 | -8.27 | 5.51 | -2.69 | inactive | inactive | inactive
17 | CCCCCCCCCCCCCCCCO | inactive | -12.4 | 1.14 | -1.51 | 19 | -5.1 | inactive | inactive | –
18 | CCCCCCCCCCCCCCCC(=O)O | inactive | -4.95 | -5.26 | -1.81 | 2.75 | 4.34 | inactive | inactive | –
19 | CC(=O)NC(=O)c1ccccc1O | inactive | -3.82 | -1.84 | -6.77 | -3.04 | 0.511 | inactive | inactive | –

Reference: PubChem BioAssay (NCATS)
